Screens as filed in PubChem.
Lassa entry inh – inhibitors of Lassa virus binding or cell entry | Lassa virus pseudotype entry inhibition, cell reporter | Potency, µM (doses to about 37.9 µM), hits mostly inhibitors | 300,000 tested, 1.2% active; calls by dose curve; tested in HEK293 cells; also: nearly all actives have a fitted effect of over 50% in size
MARV entry inh – blocks Marburg virus binding to or entry into cells; Marburg virus pseudotyped entry inhibition, cell reporter; Potency, µM (highest dose often 37.8 µM), hits mostly inhibitors; 300,000 tested, 1.8% active; AID 540276; calls by dose curve; tested in HEK293 cells
HCMV inh – blocks human cytomegalovirus replication; 410,000 tested, 4.5% active; activity change, negative = inhibition, % at 57.5 µM; AID 1259415; HFF cells, HCMV-luciferase reporter, 72 h; hits give low values; in the data active = activity change below about -60%; inconclusive = no clear call, values can overlap the other calls; inactive = above about -39%
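Inhibition of viral replication was scored as loss of reporter luminescence in HFFs infected with HCMV-luciferase (MOI 1 PFU/cell) for 72 h; compounds tested at 2 doses, normalized to buffer and Salinomycin controls.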
HCV inh – blocks hepatitis C virus; Huh7.5.1 HCVcc-Cre infection, luciferase reporter, 44 h; Potency, µM (titrated, usually from 41.8 µM), most hits filed as inhibitors; 340,000 tested, 3.4% active; active = well fitted inhibition curve with a large enough effect; inconclusive = small, poorly fitted or top-dose-only effect, or another doubt; inactive = no such curve, though single readings can be large or run the other way
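Antiviral activity was scored by luciferase reporter output from cells infected with HCVcc-Cre (~0.5 moi) in presence of compound, 44 h infection period, cells seeded 1,000/well 4 h prior.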
FMDV inh – foot and mouth disease virus antiviral activity. FMDV antiviral cell-based qHTS. Potency, µM (doses to about 57.9 µM), hits mostly inhibitors. 410,000 tested, 1.2% active. AID 1159524; calls by dose curve; tested in HEK293T cells; also: read-out not given here; nearly all actives have a fitted effect of over 45% in size
Large screens that a line does not name were inactive. The list is not random: actives were taken first. Their share in the collection is about 7.9%.

CNC(=O)[C@H]1O[C@@H](n2cnc3c(N)ncnc32)[C@H](O)[C@@H]1O	none (no result: Lassa entry inh, MARV entry inh, HCMV inh, HCV inh)
CCOC(=O)CN(c1sc(C)c(C)c1C(=O)OCC)S(=O)(=O)c1ccc(C)cc1	HCMV inh -65.2 (no result: Lassa entry inh, MARV entry inh, HCV inh)
COc1cc2c(cc1[N+](=O)[O-])-c1ccc([N+](=O)[O-])cc1C2	HCMV inh -68 (no result: Lassa entry inh, MARV entry inh, HCV inh, FMDV inh)
O=[N+]([O-])c1cc(O)c2ncccc2c1	Lassa entry inh inconclusive, MARV entry inh inconclusive, HCMV inh -97, HCV inh 0.56µM
CCOc1ccccc1-c1nc(CN2CCN(C(=O)c3ccco3)CC2)c(C)o1	none (no result: Lassa entry inh, MARV entry inh)
COc1ccc(Nc2nc(-c3ccccc3)nc3ccccc23)c(OC)c1	MARV entry inh inconclusive, HCMV inh inconclusive, HCV inh 2µM
COCCN1C(=O)NC(c2ccccc2)C(C(=O)OC)=C1C (stereo not drawn)	none (no result: Lassa entry inh, HCMV inh, HCV inh, FMDV inh)
COc1cc2sc3cc(NCc4ccc(C)o4)ccc3c(=O)c2cc1OC	HCV inh 3.55µM (no result: Lassa entry inh, MARV entry inh)
Cc1nc2cc(C(F)(F)F)ccc2n1C1CCN(CC(=O)NC(C)(C)C)CC1	MARV entry inh inconclusive, HCMV inh -82
O=c1[nH][nH]c(=O)c2cc([N+](=O)[O-])ccc12	HCV inh inconclusive
CC(C)c1ccc(C2NC(=S)NC3=C2C(=O)CC(C)(C)C3)cc1 (stereo not drawn)	HCMV inh -71.1
O=C(COc1ccccc1)Nc1ncc2c(n1)CCCC2=O	HCMV inh -62
COc1cccc(C(c2sc3nc(-c4ccco4)nn3c2O)N2CCN(C)CC2)c1 (stereo not drawn)	none (no result: MARV entry inh, HCV inh)
COc1cc2c(=O)c(C(=O)c3ccc(F)cc3)cn(Cc3cccc(F)c3)c2cc1OC	none (no result: HCV inh)
CC(=O)c1ccc(OC(C)C)c(CSC(=N)N)c1	HCV inh inconclusive (no result: Lassa entry inh, MARV entry inh)
CC(C)(C)NC(=O)NC(=O)COC(=O)c1cccc(S(=O)(=O)N2CCCCC2)c1	none
C=CCCN1C(=O)NC(c2ccccc2)C(C(C)=O)=C1C (stereo not drawn)	none (no result: Lassa entry inh, HCMV inh, HCV inh, FMDV inh)
CCOC(=O)C1(C(=O)OCC)N=C(c2ccccc2)C=C1c1ccccc1	none (no result: Lassa entry inh, MARV entry inh, HCV inh, FMDV inh)
CC(C)c1ccc(/C=N/N2CCN(c3ccccn3)CC2)cc1	MARV entry inh inconclusive, HCMV inh -63
Cc1nn(-c2ccccc2)c(N2CCCC2)c1/C=N/NC(=O)c1cc(-c2ccccn2)nc2ccccc12	Lassa entry inh inconclusive, MARV entry inh inconclusive, HCV inh 4µM
C=C1C(=O)C2=CC1CCC(=O)C1(C)CCC(OC(C)=O)C(C)(C)C1CC2O (stereo not drawn)	Lassa entry inh 13µM, MARV entry inh inconclusive, HCMV inh -99, HCV inh 11µM, FMDV inh 7.9µM
CCN(CC)C(=O)c1sc(N)c(C(=O)OC(C)C)c1C	none
Cc1cc(Sc2ccc([N+](=O)[O-])cn2)ccc1Br	MARV entry inh inconclusive
O=C(Cc1csc(Nc2nc(=S)[nH]c3ccccc23)n1)N1CCN(c2cccc(Cl)c2)CC1	MARV entry inh inconclusive, HCV inh 11.2µM (no result: Lassa entry inh)
CCCCCCCC(=O)N/N=C/c1ccc([N+](=O)[O-])o1	HCMV inh inconclusive, HCV inh inconclusive (no result: Lassa entry inh, MARV entry inh)
CCCOc1ccc(CSc2nc3ccccc3[nH]2)cc1	MARV entry inh inconclusive, HCMV inh -92 (no result: HCV inh)
CC(=O)Nc1cccc2c1Cc1cc([N+](=O)[O-])ccc1-2	HCMV inh -98
CCCc1nnc(NC(=O)CCC(=O)N2CCN(CCOc3ccc(C)cc3)CC2)s1	MARV entry inh inconclusive, HCMV inh inconclusive, HCV inh inconclusive
COc1ccccc1N(C)S(=O)(=O)c1ccc(C(=O)Nc2ccncc2)cc1	MARV entry inh inconclusive, HCMV inh inconclusive, HCV inh inconclusive, FMDV inh 31.6µM
CC[n+]1c(C)sc2cc(C)ccc21	none (no result: Lassa entry inh, MARV entry inh)
COc1cccc(C2=NOC(C(=O)Nc3cccnc3Cl)C2)c1OC (stereo not drawn)	none
